Data taken from the supplement of paper PMC11732987, “Enantioselective OTUD7B fragment discovery through chemoproteomics screening and high-throughput optimisation” (Communications Chemistry, 2025).

How the values were obtained:
Assay in all cases: log2 ratio of Biotin-Ahx-Ub-VS probe labelling (fragment/DMSO); higher = less target engagement (more negative = stronger competition), active = hit call of the paper (q ≤ 0.05, log2 ratio ≤ -1)
Details in all cases: compound concentration: 200 uM; treatment time: 3 h
USP34 = USP34 (UniProt Q70CQ2)
USP34, sequence (Q70CQ2 whole entry, the tested form may be a part): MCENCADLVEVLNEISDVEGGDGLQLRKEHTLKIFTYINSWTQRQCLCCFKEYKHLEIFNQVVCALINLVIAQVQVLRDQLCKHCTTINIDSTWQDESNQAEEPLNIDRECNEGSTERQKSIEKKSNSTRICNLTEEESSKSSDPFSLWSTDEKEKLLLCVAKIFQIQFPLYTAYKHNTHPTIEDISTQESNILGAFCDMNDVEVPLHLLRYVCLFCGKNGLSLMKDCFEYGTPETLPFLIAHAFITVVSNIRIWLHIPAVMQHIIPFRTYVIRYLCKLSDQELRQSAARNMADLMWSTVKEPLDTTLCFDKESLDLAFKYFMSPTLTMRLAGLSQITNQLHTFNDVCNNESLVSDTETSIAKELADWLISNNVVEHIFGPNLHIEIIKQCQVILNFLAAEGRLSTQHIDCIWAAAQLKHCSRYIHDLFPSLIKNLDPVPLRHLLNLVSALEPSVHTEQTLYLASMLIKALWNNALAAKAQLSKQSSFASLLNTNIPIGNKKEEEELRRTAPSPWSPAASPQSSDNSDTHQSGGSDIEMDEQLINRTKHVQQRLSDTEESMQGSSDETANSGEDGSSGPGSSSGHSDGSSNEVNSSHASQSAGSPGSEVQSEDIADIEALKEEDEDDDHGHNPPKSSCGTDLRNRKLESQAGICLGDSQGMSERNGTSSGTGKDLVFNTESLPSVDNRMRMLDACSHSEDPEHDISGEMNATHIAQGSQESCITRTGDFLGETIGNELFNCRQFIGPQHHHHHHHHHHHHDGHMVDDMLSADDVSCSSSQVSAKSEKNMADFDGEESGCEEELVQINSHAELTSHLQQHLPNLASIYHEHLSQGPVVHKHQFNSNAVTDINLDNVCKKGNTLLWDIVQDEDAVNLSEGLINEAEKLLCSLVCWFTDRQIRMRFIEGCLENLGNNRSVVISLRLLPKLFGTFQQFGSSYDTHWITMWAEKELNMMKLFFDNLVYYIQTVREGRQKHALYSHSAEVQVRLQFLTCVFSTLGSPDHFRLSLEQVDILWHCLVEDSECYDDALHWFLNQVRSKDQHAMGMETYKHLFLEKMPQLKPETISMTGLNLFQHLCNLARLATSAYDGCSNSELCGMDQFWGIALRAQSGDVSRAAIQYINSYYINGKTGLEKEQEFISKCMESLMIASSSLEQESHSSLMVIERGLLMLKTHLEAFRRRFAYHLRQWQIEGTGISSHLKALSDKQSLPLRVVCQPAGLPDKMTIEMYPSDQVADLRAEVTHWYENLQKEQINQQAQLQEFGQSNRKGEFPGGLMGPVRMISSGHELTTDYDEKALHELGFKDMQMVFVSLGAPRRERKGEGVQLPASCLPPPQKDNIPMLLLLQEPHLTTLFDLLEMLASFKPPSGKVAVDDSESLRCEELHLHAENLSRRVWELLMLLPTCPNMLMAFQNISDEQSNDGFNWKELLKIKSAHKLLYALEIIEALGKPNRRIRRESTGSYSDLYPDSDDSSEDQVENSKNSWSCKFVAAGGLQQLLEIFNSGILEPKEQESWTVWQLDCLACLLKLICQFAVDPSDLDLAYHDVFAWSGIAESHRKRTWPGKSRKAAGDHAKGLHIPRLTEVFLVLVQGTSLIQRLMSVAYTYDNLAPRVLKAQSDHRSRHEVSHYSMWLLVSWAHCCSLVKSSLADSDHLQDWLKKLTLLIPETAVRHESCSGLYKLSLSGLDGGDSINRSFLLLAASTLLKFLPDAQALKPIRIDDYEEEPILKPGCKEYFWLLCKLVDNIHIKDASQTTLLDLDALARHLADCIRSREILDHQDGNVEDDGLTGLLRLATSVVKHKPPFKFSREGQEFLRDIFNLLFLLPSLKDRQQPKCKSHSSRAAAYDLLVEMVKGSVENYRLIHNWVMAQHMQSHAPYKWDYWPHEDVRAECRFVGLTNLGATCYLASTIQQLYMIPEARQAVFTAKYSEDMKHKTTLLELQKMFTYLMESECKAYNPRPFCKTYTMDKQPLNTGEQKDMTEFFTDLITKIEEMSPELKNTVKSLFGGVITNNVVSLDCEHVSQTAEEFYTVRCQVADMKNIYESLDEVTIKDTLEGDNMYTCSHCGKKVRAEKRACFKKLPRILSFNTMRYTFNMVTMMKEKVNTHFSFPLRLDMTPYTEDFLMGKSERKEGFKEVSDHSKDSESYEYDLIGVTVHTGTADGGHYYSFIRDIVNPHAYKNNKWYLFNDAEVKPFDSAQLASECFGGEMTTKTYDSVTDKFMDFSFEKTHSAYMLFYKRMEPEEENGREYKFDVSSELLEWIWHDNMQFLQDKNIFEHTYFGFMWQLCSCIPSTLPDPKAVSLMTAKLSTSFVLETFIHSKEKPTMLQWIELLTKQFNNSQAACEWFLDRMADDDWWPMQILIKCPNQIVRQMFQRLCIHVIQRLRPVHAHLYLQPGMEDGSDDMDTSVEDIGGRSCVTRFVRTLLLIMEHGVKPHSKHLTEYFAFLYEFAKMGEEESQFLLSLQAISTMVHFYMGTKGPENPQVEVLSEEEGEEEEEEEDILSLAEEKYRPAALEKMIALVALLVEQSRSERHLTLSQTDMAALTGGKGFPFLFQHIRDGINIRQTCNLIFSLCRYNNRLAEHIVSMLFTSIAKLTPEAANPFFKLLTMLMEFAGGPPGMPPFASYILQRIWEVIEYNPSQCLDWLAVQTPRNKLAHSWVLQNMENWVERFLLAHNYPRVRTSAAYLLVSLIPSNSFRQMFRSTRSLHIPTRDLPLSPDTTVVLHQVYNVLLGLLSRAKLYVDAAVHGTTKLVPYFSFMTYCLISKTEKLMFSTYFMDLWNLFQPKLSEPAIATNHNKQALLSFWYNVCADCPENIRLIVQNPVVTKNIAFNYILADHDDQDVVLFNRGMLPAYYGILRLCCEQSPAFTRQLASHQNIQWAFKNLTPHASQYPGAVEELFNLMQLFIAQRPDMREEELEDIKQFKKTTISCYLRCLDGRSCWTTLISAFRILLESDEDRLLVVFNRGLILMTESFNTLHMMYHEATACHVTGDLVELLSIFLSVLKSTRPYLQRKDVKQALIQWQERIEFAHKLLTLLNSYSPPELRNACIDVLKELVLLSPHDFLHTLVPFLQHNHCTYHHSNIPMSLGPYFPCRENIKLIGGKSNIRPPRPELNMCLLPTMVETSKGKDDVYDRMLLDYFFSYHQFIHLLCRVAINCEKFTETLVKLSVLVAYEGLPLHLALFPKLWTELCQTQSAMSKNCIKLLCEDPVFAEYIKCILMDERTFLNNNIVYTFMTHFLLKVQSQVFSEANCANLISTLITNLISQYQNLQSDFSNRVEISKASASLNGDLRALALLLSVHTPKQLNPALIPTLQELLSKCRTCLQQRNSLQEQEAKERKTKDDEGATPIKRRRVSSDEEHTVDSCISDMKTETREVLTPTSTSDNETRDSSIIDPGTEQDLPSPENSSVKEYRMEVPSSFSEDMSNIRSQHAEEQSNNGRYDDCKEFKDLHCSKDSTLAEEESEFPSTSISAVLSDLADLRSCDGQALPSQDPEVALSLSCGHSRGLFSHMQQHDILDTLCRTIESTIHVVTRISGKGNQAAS
Outline: (§1)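 Fragment (200 µM) or vehicle was incubated for 3 h with triplicate HEK293T lysate samples of 495 µg, which were then treated with Biotin-Ahx-Ub-VS at 0.5 µM final for 1 h. Labelled DUBs were enriched on NeutrAvidin, digested with LysC and trypsin, and analysed by diaPASEF LC-MS/MS. Values are average log2 fragment/vehicle ratios from an unpaired t-test on global-median-normalised Spectronaut label-free quantities, using proteins with ≥2 unique peptides.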

USP36 = target: T1, USP36 (UniProt Q9P275)
T1 sequence (whole entry): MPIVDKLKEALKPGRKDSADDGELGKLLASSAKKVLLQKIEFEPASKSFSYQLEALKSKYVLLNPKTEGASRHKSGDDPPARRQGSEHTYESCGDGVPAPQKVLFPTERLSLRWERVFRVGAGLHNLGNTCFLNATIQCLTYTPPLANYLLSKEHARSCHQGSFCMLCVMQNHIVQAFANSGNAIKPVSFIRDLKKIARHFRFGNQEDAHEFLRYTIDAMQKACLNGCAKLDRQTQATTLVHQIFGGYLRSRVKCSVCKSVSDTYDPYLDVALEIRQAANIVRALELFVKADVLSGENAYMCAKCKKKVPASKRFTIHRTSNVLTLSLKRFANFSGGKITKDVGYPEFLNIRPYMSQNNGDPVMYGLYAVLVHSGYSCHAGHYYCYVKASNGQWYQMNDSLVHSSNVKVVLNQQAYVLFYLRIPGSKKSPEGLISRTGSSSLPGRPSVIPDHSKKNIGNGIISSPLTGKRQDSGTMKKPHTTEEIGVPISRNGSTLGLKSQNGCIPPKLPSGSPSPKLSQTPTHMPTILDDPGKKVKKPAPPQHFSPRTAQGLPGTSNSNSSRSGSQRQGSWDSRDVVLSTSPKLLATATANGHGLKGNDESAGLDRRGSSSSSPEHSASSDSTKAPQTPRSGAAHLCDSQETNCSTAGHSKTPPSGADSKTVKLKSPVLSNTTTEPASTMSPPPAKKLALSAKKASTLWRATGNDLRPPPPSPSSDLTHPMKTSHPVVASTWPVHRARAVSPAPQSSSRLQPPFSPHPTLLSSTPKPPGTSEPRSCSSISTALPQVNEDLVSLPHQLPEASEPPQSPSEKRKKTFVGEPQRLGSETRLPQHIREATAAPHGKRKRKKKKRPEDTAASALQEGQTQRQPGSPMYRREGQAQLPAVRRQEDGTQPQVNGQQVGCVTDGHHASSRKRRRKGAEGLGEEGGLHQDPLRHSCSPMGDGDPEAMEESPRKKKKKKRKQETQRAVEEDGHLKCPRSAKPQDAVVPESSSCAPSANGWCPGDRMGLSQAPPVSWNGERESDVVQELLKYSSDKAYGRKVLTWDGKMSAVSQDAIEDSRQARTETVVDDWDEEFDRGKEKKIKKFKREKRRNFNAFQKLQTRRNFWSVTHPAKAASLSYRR
Outline: as §1

USP38 = target: T2, USP38 (UniProt Q8NB14)
T2 sequence (whole entry): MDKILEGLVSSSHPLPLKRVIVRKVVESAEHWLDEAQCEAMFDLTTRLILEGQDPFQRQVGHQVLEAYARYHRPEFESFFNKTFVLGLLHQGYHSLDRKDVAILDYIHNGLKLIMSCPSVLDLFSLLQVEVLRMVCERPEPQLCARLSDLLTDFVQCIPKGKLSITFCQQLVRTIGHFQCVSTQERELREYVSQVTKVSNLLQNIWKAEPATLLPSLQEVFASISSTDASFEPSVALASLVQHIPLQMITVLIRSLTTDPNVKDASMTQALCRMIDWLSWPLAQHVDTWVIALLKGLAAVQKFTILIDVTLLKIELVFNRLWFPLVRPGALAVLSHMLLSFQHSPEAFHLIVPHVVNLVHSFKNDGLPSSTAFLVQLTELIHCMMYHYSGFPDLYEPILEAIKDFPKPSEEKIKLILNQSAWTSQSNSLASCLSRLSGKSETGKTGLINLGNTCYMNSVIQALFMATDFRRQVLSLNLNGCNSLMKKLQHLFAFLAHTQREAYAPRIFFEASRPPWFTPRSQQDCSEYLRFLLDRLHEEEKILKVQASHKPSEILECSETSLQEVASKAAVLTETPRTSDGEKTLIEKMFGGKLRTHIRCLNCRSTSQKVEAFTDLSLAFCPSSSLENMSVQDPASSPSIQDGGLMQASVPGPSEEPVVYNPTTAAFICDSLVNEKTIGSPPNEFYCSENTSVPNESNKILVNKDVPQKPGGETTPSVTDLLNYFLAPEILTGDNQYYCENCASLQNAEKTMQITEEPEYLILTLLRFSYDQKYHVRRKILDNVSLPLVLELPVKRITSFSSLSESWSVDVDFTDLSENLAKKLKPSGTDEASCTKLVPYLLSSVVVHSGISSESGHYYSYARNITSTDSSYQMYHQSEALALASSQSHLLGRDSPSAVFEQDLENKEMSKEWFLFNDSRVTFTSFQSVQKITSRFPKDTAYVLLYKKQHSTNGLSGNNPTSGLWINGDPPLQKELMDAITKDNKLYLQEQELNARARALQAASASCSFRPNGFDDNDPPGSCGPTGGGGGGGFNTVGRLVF
Outline: as §1

USP39 = target: T3, USP39 (UniProt Q53GS9)
T3 sequence (whole entry): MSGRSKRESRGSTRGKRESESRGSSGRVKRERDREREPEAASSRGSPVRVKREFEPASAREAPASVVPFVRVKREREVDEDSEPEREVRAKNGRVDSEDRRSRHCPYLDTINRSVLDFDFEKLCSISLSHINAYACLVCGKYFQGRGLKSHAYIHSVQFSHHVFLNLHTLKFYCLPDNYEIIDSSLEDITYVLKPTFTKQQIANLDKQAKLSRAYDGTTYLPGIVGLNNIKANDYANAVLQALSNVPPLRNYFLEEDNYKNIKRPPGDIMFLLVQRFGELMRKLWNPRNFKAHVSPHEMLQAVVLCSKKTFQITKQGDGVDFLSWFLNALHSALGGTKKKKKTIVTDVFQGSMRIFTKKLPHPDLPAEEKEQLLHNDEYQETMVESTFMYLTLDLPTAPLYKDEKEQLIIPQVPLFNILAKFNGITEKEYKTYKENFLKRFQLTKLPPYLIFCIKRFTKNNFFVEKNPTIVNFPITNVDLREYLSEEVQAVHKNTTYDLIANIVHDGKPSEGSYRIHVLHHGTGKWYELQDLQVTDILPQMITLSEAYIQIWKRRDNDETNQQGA
Outline: as §1

USP4 = target: T4, USP4 (UniProt Q13107)
T4 sequence (whole entry): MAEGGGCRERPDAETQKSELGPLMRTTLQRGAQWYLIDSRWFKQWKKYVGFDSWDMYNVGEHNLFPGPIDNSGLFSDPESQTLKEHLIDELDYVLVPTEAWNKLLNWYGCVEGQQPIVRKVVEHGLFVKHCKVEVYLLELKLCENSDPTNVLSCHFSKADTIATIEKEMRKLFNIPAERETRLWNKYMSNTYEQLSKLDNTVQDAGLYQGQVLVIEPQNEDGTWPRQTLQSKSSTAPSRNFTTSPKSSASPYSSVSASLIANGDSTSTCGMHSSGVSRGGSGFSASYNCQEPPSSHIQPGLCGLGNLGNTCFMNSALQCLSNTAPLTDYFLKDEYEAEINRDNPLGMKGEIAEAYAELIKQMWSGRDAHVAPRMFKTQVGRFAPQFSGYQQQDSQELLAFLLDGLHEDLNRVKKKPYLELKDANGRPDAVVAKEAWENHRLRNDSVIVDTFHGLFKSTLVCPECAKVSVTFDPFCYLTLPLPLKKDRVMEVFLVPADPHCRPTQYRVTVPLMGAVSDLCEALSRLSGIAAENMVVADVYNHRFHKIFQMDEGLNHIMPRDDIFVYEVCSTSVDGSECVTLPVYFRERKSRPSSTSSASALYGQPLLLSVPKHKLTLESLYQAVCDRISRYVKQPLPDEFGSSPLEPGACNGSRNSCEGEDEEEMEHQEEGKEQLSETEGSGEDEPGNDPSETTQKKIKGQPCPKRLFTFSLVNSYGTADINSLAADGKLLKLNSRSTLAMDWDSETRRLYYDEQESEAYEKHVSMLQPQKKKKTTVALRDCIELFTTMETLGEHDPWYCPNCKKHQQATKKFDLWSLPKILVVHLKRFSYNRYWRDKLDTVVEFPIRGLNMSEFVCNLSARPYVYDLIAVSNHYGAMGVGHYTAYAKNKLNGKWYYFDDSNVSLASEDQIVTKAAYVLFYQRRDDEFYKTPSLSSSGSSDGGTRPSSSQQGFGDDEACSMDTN
Outline: as §1

Measured: log2 ratio of Biotin-Ahx-Ub-VS probe labelling

O=C(CCl)N1CCOCC1C1CC1 (stereo not given)
inactive: USP34 0.0844 | USP36 -0.0397 | USP38 0.0391 | USP39 0.265 | USP4 -0.101
